Structures are written as SMILES. Inconclusive results are not listed. A number with no mark means an inactive call. Active and inactive are the calls of the source. Calls follow the shape of the dose curve; as a rule, active = well fitted cell-killing curve with a large enough effect; inconclusive = small, poorly fitted or top-dose-only effect; inactive = flat fitted curve, though single readings scatter. *1 amine or outer side, *2 acyl side, *3 side chain or, on linkers, in order; H or OH if unused. Where a SMILES comes first, the peptide text is derived from it. Bridges are numbered along the chain shown (N, C = ends). [ ]: non-standard residue; d: D form. The star is where a group is joined. X5 = NC1=N[C@@H]([C@H](N[*:1])C(=O)[*:2])C[C@H](O)N1; ΔAla(Z-3-ureido) = NC(=O)N/C=C(\N)C(=O)O; β3hOrn = NCCC[C@H](N)CC(=O)*; Dap = NC[C@H](N)C(=O)O
% is scaled to controls: 0 for no effect and ±100 for the full control effect; potency is read from the fitted curve at half-maximal effect.

The nature of the assay: qHTS assay to identify small molecule inhibitors of chordoma cells - UCH-2 (AID 1259356). The settings on record: UCH-2 chordoma viability, CellTiter-Glo ATP luminescence, 48 h; series mostly up to 46.1 µM; activity change, negative = inhibition: at the top concentration. From the text: NIH Chemical Genomics Center [NCGC]
Chordoma is a rare and slow growing tumor that can occur anywhere along the spine, from the base of the skull to the tailbone. Current treatment options for chordoma is surgery and radiation therapy for those who are not candidates for surgery. But chordomas tend to return in the same location or surrounding areas of the original tumor after surgery and/or radiation. Chemotherapy can slow down the progression of the tumor. As chordoma is slow growing, the general cytotoxic agents that kill fast growing cells are ineffective, and some patients have been reported to respond to molecularly targeted drugs.
NCATS Pharmaceutical Collection (NPC) containing approximately 3000 clinically approved and investigational drugs were used to screen at 15 concentrations in a chordoma cell lines, UCH-2, to identify small molecule compounds that can inhibit chordoma cell growth.
NCGC Assay Protocol Summary:
Human chordoma cell line UCH-2 was dispensed at 800 per well in 4uL of culture medium into white solid bottom 1536-well plates (Corning Life Sciences, Corning, NY) using a Multidrop Combi (Thermo Scientific, Waltham, MA) dispenser. The assay plates were incubated at 37 C and 5% CO2 for an overnight, and then 23nL of compounds dissolved in DMSO and positive control were transferred using a Pintool station (Wako, San Diego, CA). Compound treatment was followed by the addition of 1uL of the combination compounds (1uM Auranofin, 500nM each of Camptothecin, Doxorubicin, Rubitecan, and Topotecan) and assay medium to each well of the assay plates using Flying Reagent Dispenser (FRD, Aurora Discovery, San Diego, CA). The assay plates were incubated at 37 C and 5% CO2 for 48hr. Then 5uL of CellTiter-Glo reagent (Promega Corporation, Madison, WI) was added to each well of the assay plates using FRD. After 30min incubation at room temperature, the luminescence signal was quantified using a ViewLux plate reader (PerkinElmer, Shelton, CT).
(Quantitative high-throughput screening tests each substance at several concentrations.)
As for `C[C@@H]1O[C@@H]1P(=O)(O)O`, the “activity change, negative = inhibition” value was 20.2%.

As for `NC(=O)c1ccc[n+]([C@@H]2O[C@H](COP(=O)([O-])OP(=O)(O)OC[C@H]3O[C@@H](n4cnc5c(N)ncnc54)[C@H](O)[C@@H]3O)[C@@H](O)[C@H]2O)c1`, the “activity change, negative = inhibition” value was 6.09% [at 20.6 µM].

Turning to `CCN(CC)CCOC[C@H]1O[C@@H](O)[C@H](OCCN(CC)CC)[C@@H](O)[C@@H]1O`, the “activity change, negative = inhibition” value is -1.42%.

In the case of `CNC(=O)c1c(I)c(C(=O)NCC(=O)Nc2c(I)c(C(=O)O)c(I)c(C(=O)NCCO)c2I)c(I)c(N(C)C(C)=O)c1I`, the “activity change, negative = inhibition” value was 5.31%.

Take `N#Cc1ccc2c(c1)N(CCCN1CCC(O)CC1)c1ccccc1S2`: the “activity change, negative = inhibition” value is 7.09%.

`CN1c2c(nc(N)[nH]c2=O)NCC1CNc1ccc(C(=O)NC(CCC(=O)O)C(=O)O)cc1` (stereo not given): the “activity change, negative = inhibition” value is -0.708%.

For the compound `C=CC1=C(C(=O)O)N2C(=O)[C@@H](NC(=O)/C(=N/OCC(=O)O)c3csc(N)n3)[C@H]2SC1` (stereo in doubt), the “activity change, negative = inhibition” value is -1.13% [at 20.6 µM].

Consider `NC(N)=NCC1COc2ccccc2O1` (stereo not given), for which the “activity change, negative = inhibition” value is -3.02%.

For the compound `CC1CS(=O)(=O)CCN1/N=C/c1ccc([N+](=O)[O-])o1` (stereo not given), the “activity change, negative = inhibition” value is -8.02% [at 20.6 µM].

As for `CCN1\C(=C/C=C/C=C/c2sc3ccccc3[n+]2CC)Sc2ccccc21`, the Potency is 18.3 µM (active).

For `CC1(C)S[C@@H]2[C@H](NC(=O)C3(N)CCCCC3)C(=O)N2[C@H]1C(=O)O`, the “activity change, negative = inhibition” value is 6.59%.

With `CC(=NCc1ccccc1)c1ccccc1O`, the “activity change, negative = inhibition” value was 0.822%.

As for `CC(C)(C)CC(C)(C)c1cc(Cc2cc(C(C)(C)CC(C)(C)C)cc(-n3nc4ccccc4n3)c2O)c(O)c(-n2nc3ccccc3n2)c1`, the “activity change, negative = inhibition” value is -28%.

In the case of `FC(F)(F)C(F)(F)C(F)(F)C(F)(F)C(F)(F)C(F)(F)F`, the “activity change, negative = inhibition” value is 7.22%.

Take `CN[C@@H]1[C@H](O[C@H]2[C@H](O[C@H]3[C@H](O)[C@@H](O)[C@H](N=C(N)N)[C@@H](O)[C@@H]3N=C(N)N)O[C@@H](C)[C@]2(O)CO)O[C@@H](CO)[C@H](O)[C@H]1O`: the “activity change, negative = inhibition” value is 3.12%.

Consider `Nc1nc(/C(=C/CC(=O)O)C(=O)N[C@@H]2C(=O)N3C(C(=O)O)=CCS[C@H]23)cs1`, for which the “activity change, negative = inhibition” value was 1.55%.

On to `C=C1CC[C@H](O)CC1=C/C=C1\CCC[C@]2(C)[C@@H]([C@H](C)CC[C@@H](O)C(C)(C)O)CC[C@@H]12`, for which the “activity change, negative = inhibition” value was 5.1%.

For the compound `OCl`, the “activity change, negative = inhibition” value was 4.45%.

On to `CC(=O)Nc1ccc(OC(C)=O)cc1`, for which the “activity change, negative = inhibition” value was 4.99%.

On to `CN(C)CCOc1ccc(/C(=C(/CCCl)c2ccccc2)c2ccccc2)cc1`, for which the “activity change, negative = inhibition” value was -3.29%.

In the case of `CC1CC(O)CC(C)(C)C1` (stereo not given), the “activity change, negative = inhibition” value was 8.59%.

As to `C[C@@H]1O[C@@H](OC[C@H]2O[C@@H](Oc3c(-c4ccc(OCCO)c(OCCO)c4)oc4cc(OCCO)cc(O)c4c3=O)[C@H](O)[C@@H](O)[C@@H]2O)[C@H](O)[C@H](O)[C@H]1O`, the “activity change, negative = inhibition” value is 6.41%.

For the compound `FC(F)OC(Cl)C(F)(F)F` (stereo not given), the “activity change, negative = inhibition” value is -11%.

Regarding `O=C1C2CC3CC1CC(O)(C3)C2`, the “activity change, negative = inhibition” value is 3.76%.

Turning to `O=c1n(CC2CO2)c(=O)n(CC2CO2)c(=O)n1CC1CO1` (stereo not given), the “activity change, negative = inhibition” value is -17.1%.

As to `NCCC[C@H](N)CC(=O)N[C@H]1CNC(=O)[C@H]([C@H]2C[C@H](O)NC(N)=N2)NC(=O)/C(=C/NC(N)=O)NC(=O)[C@H](CO)NC(=O)[C@H](CO)NC1=O` (β3hOrn-[Dap]SS[ΔAla(Z-3-ureido)][X5]; lactam 1-C), the “activity change, negative = inhibition” value is 9.48%.

For `NC(=O)[C@@H]1C[C@]2(NC(=O)NC2=O)c2cc(F)ccc2O1`, the “activity change, negative = inhibition” value is -1.01%.

For the compound `CC[C@H]1OC(=O)[C@H](C)[C@@H](O[C@H]2C[C@@](C)(OC)[C@@H](O)[C@H](C)O2)[C@H](C)[C@@H](O[C@@H]2O[C@H](C)C[C@H](N(C)C)[C@H]2O)[C@](C)(O)C[C@@H](C)CN(C)[C@H](C)[C@@H](O)[C@]1(C)O`, the “activity change, negative = inhibition” value was 2.15%.

For `CC/C=C\C/C=C\C/C=C\C/C=C\C/C=C\C/C=C\CCC(=O)O`, the “activity change, negative = inhibition” value was 5.47%.

As for `OC[C@@H](O)C(O)[C@H](O)CO`, the “activity change, negative = inhibition” value was 1.34%.

Regarding `CN(C)c1ccc(C(=C2C=CC(=[N+](C)C)C=C2)c2c(O)c(S(=O)(=O)[O-])cc3cc(S(=O)(=O)O)ccc23)cc1`, the Potency is 20.6 µM (active).

`CCOC(C)OCC`: the “activity change, negative = inhibition” value is -0.408%.

For the compound `CC(C)CCC[C@@H](C)[C@H]1CC[C@H]2[C@@H]3CC=C4C[C@@H](O)CC[C@]4(C)[C@H]3CC[C@]12C`, the “activity change, negative = inhibition” value is 2.39%.

Regarding `[O-][N+](=Nc1ccccc1)c1ccccc1`, the “activity change, negative = inhibition” value is 3.08%.

For `CC1(C)[C@@H]2CC[C@@]1(C)[C@H](OC(=O)CSC#N)C2`, the “activity change, negative = inhibition” value is 5.23%.

As for `NC(=O)Oc1ccc(Cc2ccccc2)cc1`, the “activity change, negative = inhibition” value was -17.8%.

As to `CCCCCCCCCC(=O)NO`, the “activity change, negative = inhibition” value was -6.13%.

`O=C(O)[C@H]1C(=CCO)O[C@H]2CC(=O)N12`: the “activity change, negative = inhibition” value is -4.09%.

With `CN(C)CCCSc1ccccc1NC(=O)/C=C/c1ccccc1`, the “activity change, negative = inhibition” value is 4.04%.

For `Cc1ncc(C[n+]2csc(CCO)c2C)c(N)n1`, the “activity change, negative = inhibition” value was -0.895% [at 20.6 µM].

These data come from PubChem BioAssay (NCATS).
